# Experimental data taken from PubChem BioAssay (NCI).
# About 79,000 compounds went through this panel and 15% of them were active in at least one assay; those are over-represented in the sample as a whole. Unmarked numbers belong to inactive results. The source made the active and inactive calls. Cut-off read from the data, not from the text of the source: active = growth inhibition above about 70%; inactive = the rest.
# Test: NCI Yeast Anticancer Drug Screen. Data for the rad50 strain (AID 155);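 note: 0% = growth of vehicle-only cultures of the same strain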
# Details: S. cerevisiae rad50 strain growth inhibition; at 50.0 µM; hits give high values
# In short: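 Vehicle-treated cultures provide the reference for the growth inhibition reported for compound-exposed, repair-deficient yeast.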
row,SMILES,growth inhibition
1,CCOC(=O)c1c(N)sc2c1C(C(=O)OCC)CCC2 (stereo not given),-28.3%
2,Cc1cc(N(CCCOS(C)(=O)=O)CCCOS(C)(=O)=O)ccc1C=Nc1cc(Cl)c(O)c(Cl)c1,31.7%
3,COc1ccc2c(c1)OC[C@@H]1c3cc(NS(=O)(=O)c4ccccc4)cc(OC)c3O[C@H]21,10.9%
4,CC(NC(=O)N=Nc1ccccc1)C(=O)O (stereo not given),-3.05%
5,O=C1CSC(/C(=C\c2ccc(Cl)cc2)c2nc3ccccc3[nH]2)=N1,11.3%
6,Oc1ccc(Br)cc1/C=N\NC(=S)Nc1ccc2cn[nH]c2c1,47.1%
7,Cc1cc2c(cc1C)NC(C)CC(=O)N2 (stereo not given),5.8%
8,COC(=O)/C=C/C(=N/N(C)c1ccccc1)c1ccccc1,3.35%
9,Fc1ccc(C=C2c3ccccc3-c3ccccc32)cc1,11.7%
10,COC(=O)Nc1nc2ccc(-n3c(C)nc4ccccc4c3=O)cc2[nH]1,10.8%
11,CCOC(=O)c1sc(N)nc1O,-5.5%
12,COc1ccccc1NC(=O)Cc1nc(=O)[nH]c(=O)[nH]1,-13.3%
13,CCCCCCCCSC(SCCCCCCCC)=C1C(=O)N(c2ccccc2)N=C1C,-5.9%
14,NC(=O)/C(=N/O)c1ccccc1,-1.85%
15,O=C1CN(CCN2CCCCC2)CC(=O)N2CCCCN12,-32%
16,CC1=NOC(=O)/C1=C/c1ccc(C)cc1,33.6%
17,CC(=O)Nc1ccc(S(=O)(=O)c2ccc(NC(C)=O)cc2)cc1,-10.6%
18,CCN(CC)CCOc1cccc(Oc2ccccc2)c1,74% (active)
19,COc1cccc2c1c1ccc3c(c1n2C)C(=O)C=CC3=O,23.6%
20,CCn1c(=O)c2[nH]c(-n3c(Cl)nc4c3c(=O)n(CC)c(=O)n4CC)nc2n(CC)c1=O,31.1%

row,SMILES,growth inhibition
1,C/C(=N\NS(=O)(=O)c1ccc(C)cc1)P(=O)(O)O,-6.85%
2,Cc1ccc2ccccc2[n+]1CC(=O)c1ccc([N+](=O)[O-])cc1,-16.8%
3,COc1ccc(NC(=O)CCc2cc(C(C)(C)C)n[nH]2)cc1,-22.1%
4,CS/C(=C\c1ccc2cc(C)ccc2[n+]1C)N1CCOCC1,7.25%
5,C=C(CN(C)C)c1ccccn1,-11.9%
6,CC(C)(C)c1cc(C(=O)O)c2c(c1)C(=O)OC2(c1ccccc1)c1ccccc1C(=O)O (stereo not given),29.1%
7,Cc1cc(=O)oc2c(CNC(CC(C)C)C(=O)O)c(O)ccc12 (stereo not given),-51.9%
8,COC(=O)CC(C)N(c1cccc(Cl)c1)S(=O)(=O)c1ccc(C)cc1 (stereo not given),52.3%
9,CC(=C/c1ccccc1)/C=C1/NC(=S)N(CN2CCCCCC2)C1=O,5.15%
10,Cc1cc(NCCN(C)C)nc(Nc2ccc(Cl)cc2)n1,50.8%
11,CC(CCC(=O)O)[C@H]1CCC2[C@@H]3CC[C@@H]4CC(O)CC[C@]4(C)C3CC[C@@]21C (stereo not given in full),-31.1%
12,CC/C(C=O)=C\NC(=O)Nc1ccccc1,9.35%
13,C=CCNC(=O)CCCCCCC/C=C\CCCCCCCC,16.6%
14,N#C/C(=C\c1cccs1)C(=O)c1ccco1,10.2%
15,c1ccc2c(c1)OP1(=NP3(=NP4(=NP5(=N1)Oc1ccccc1-c1ccccc1O5)Oc1ccccc1-c1ccccc1O4)Oc1ccccc1-c1ccccc1O3)Oc1ccccc1-2,7.8%
16,CN(C)C(=O)C1Cc2ccccc2CC1C(=O)N(C)C (stereo not given),-0.4%
17,CCCCCC(O)(CCCC)CCCC,-0.45%
18,COc1cc(OC)c(C(=O)/C=C/c2ccncc2)cc1C(=O)O,10.1%
19,C[C@H]1CC[C@@H](C(C)(C)O)CC2=C1CC[C@@H]2C,-0.2%
20,Cn1c(N2CCCC2)c(C=O)c(=O)n(C)c1=O,4.5%
